{
  "source": "ChEMBL document CHEMBL1157539",
  "about": "“Thousands of chemical starting points for antimalarial lead identification” (Nature, 2010)",
  "data": [
    {"tested_on": "HepG2", "experiment": "GSK_TCMDC: Percent inhibition of human HepG2 cell line. Test compounds present at 10uM.", "type": "functional", "units": {"Inhibition": "%"}, "values": [
      {"smiles": "Cc1ccc(N2C(N)=NC(N)=NC2c2ccccc2)cc1.Cl", "note": "(stereo unspecified)", "Inhibition": 11},
      {"smiles": "Br.Oc1ccc(CCNCCCCCCNCCc2ccc(Cl)cc2)c(Cl)c1O", "Inhibition": 23},
      {"smiles": "CCc1ccc(NC(=O)N(CCCn2ccnc2)Cc2csc(-c3ccc(CNCc4ccccc4)cc3)n2)cc1.O=C(O)C(F)(F)F", "Inhibition": 9},
      {"smiles": "O=C(Cc1ccc(NC(=O)c2ccc(O)c(-c3ccc(Cl)c(Cl)c3)c2)cc1)NCCN1CCCCC1", "Inhibition": 12},
      {"smiles": "Cc1ccc(S(=O)(=O)N2CCCN(C(=O)c3cc(-c4ccccc4)[nH]n3)CC2)cc1", "Inhibition": 11},
      {"smiles": "Cc1cc(N[C@@H](Cc2ccccc2)C(=O)NC2CCCC2)nc(Nc2ccccc2)n1.O=C(O)C(F)(F)F", "Inhibition": 3},
      {"smiles": "CS(=O)(=O)CCNCc1nc(-c2ccc3c(Nc4ccc(F)c(O)c4)ccnc3c2)cs1", "Inhibition": 0},
      {"smiles": "Cc1cccc2nc(-c3ccc(-c4cccc(C(=O)NCCc5cn(C)cn5)c4)s3)[nH]c12", "Inhibition": 27},
      {"smiles": "O=C(NCCCCN1CCC(c2ccc(Br)cc2)CC1)c1ccc(NC(=O)c2ccc(Cl)cc2)cc1", "Inhibition": 17},
      {"smiles": "CCC(c1ccccc1)c1nn2c(-c3cccs3)nnc2s1", "note": "(stereo unspecified)", "Inhibition": 10},
      {"smiles": "COc1ccccc1CCNc1ncnc2c1[nH]c1ccc(F)cc12", "Inhibition": 49},
      {"smiles": "Cc1n[nH]c2cc(Nc3ccnc(Nc4cccc(CN5CCOCC5)c4)n3)ccc12", "Inhibition": 33},
      {"smiles": "Cn1cnc(CCNC(=O)c2cccc(-c3cccc(-c4nc5cc(C(F)(F)F)ccc5[nH]4)c3)c2)c1", "Inhibition": 37},
      {"smiles": "Br.CC1(C)NC(N)=NC(=N)N1OCCOc1ccc2ccccc2c1", "Inhibition": 70},
      {"smiles": "CN(C)CCCN1C(=O)c2[nH]nc(-c3ccc(Cl)cc3O)c2C1c1ccc(Cl)cc1", "note": "(stereo unspecified)", "Inhibition": 57},
      {"smiles": "O=C(NCc1ccc(Cl)cc1)c1ccc(CN2CCCN(CC3CCCCC3)CC2)cc1.O=C(O)C(F)(F)F", "Inhibition": 18},
      {"smiles": "Cc1c(C)c2c(c(C)c1O)CC[C@](C)(C(=O)N1CCC(CCN3CCC(c4c[nH]c5ccccc45)CC3)CC1)O2", "Inhibition": 31},
      {"smiles": "O=C(Nc1ccc(OC2CCN(Cc3ccsc3)C2)c(Cl)c1)c1cccs1.O=C(O)C(F)(F)F", "note": "(stereo unspecified)", "Inhibition": 0},
      {"smiles": "CCCCCCCCNc1c2ccc(Cl)cc2nc2ccc(OC)cc12.Cl", "Inhibition": 11},
      {"smiles": "NCC1CCCN1Cc1cccc(-c2ccc(-c3nc4cc(C(F)(F)F)ccc4[nH]3)cc2)c1.O=C(O)C(F)(F)F", "note": "(stereo unspecified)", "Inhibition": 20},
      {"smiles": "Cc1noc(C)c1-c1cccc(CNCc2cccc(-c3ccc(-c4nc5ccccc5[nH]4)cc3)c2)c1.O=C(O)C(F)(F)F", "Inhibition": 27},
      {"smiles": "Cc1cccc2nc(-c3cccc(-c4ccc(NC(=O)NCc5ccccc5)cc4)c3)[nH]c12", "Inhibition": 35},
      {"smiles": "CCc1cn2c3c(cc(C(=O)N[C@@H](Cc4ccccc4)[C@H](O)CNC(C)(C)CCCC(C)C)cc13)N(C)S(=O)(=O)C2.O=CO", "Inhibition": 71},
      {"smiles": "Cc1noc(C)c1CN1Cc2ccccc2OC2(CCN(Cc3c[nH]c4cnccc34)CC2)C1.O=C(O)C(F)(F)F", "Inhibition": 19},
      {"smiles": "COc1cccc(CCNc2nc(NCc3ccccc3)c3cc(OC)c(OC)cc3n2)c1", "Inhibition": 20},
      {"smiles": "CCc1cn2c3c(cc(C(=O)N[C@@H](Cc4ccccc4)[C@H](O)CNC4CC4)cc13)N(CC)S(=O)(=O)CC2.O=CO", "Inhibition": 13}
    ]}
  ]
}
